PubChem BioAssay (NCI)
Values joined by “and” are separate entries in the source; they are usually repeats but may differ in a detail not shown here. Identical values can stand only once. Compounds without any hit were thinned out: in the full panel of roughly 83,000, 20% have a hit.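 Negative percent growth values reflect cell death: -40 means 40% of the cells present at the start died, and -100 means all died.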 Active and inactive are the calls of the source.

Assays:
Test in all cases: NCI-60 one-dose screen, 48 h (100 = growth as untreated, 0 = no growth, -100 = all killed)
T-47D breast = test system: T-47D breast
BT-549 breast = test system: BT-549 breast
MDA-MB-435 melanoma = test system: MDA-MB-435 melanoma
SW-620 colon = test system: SW-620 colon
MCF7 breast = test system: MCF7 breast
Procedure: Growth inhibition of the MCF7 human tumor cell line is measured as a screen for anti-cancer activity. Cells are grown in 96 well plates and exposed to the test compound for 48 hours. Compounds are tested at a single concentration, which is 10^-5 M for most compounds. The reported endpoint is percent growth (GI% or GIPRCNT), where numbers from 0 - 100% represent growth inhibition, and numbers from -100% - 0 represent cell death. For example, a value of 40 represents 60% growth inhibition. A value of 0 means no net growth occurred over the course of the experiment. A value of -40 indicates 40% of cells at the beginning of the experiment died by the end of the experiment. A value of -100 means all cells are dead at the end of the experiment.
NCI-60 Human Tumor Cell Lines Screen was performed using the standard one-dose NCI protocol, which is described in more detail at https://dtp.cancer.gov/discovery_development/nci-60/default.htm.
Compounds with GIPRCNT values below 10 were considered active. Activity score was based on GIPRCNT using the following formula: […]
Score is 0 for GIPRCNT values of 100 or above, 50 for GIPRCNT values of 0, and 100 for GIPRCNT values of -100.

HCT-116 colon = test system: HCT-116 colon
HCC-2998 colon = test system: HCC-2998 colon
KM12 colon = test system: KM12 colon

Measured: growth

CC[C@@]1(O)C(=O)OCc2c1cc1n(c2=O)Cc2cc3c(CN(C)C)c(O)ccc3nc2-1
active: T-47D breast; 10 µM 9.96% and 8.7% | BT-549 breast; 10 µM -1.81% and -14.9% | MDA-MB-435 melanoma; 10 µM -44.2% and -55% | SW-620 colon; 10 µM 9.23% and 7.32% | MCF7 breast; 10 µM 1.58% and 5.19% | HCT-116 colon; 10 µM 0.82% and -14.2% | HCC-2998 colon; 10 µM -14.2% and -26.3% | KM12 colon; 10 µM 6.1% and -42.5%

CN(Cc1cnc2nc(N)nc(N)c2n1)c1ccc(C(=O)N[C@@H](CCC(=O)O)C(=O)O)cc1
active: HCC-2998 colon; 2.5 µM 8.58%
inactive: T-47D breast; 2.5 µM 55.6% | T-47D breast; 10 µM 46.2% | BT-549 breast; 2.5 µM 40.9% | BT-549 breast; 10 µM 46.9% | MDA-MB-435 melanoma; 2.5 µM 25.7% | MDA-MB-435 melanoma; 10 µM 27.2% | SW-620 colon; 2.5 µM 41.9% | SW-620 colon; 10 µM 35.6% | MCF7 breast; 2.5 µM 24.4% | MCF7 breast; 10 µM 17.2% | HCT-116 colon; 2.5 µM 18.5% | HCT-116 colon; 10 µM 22.7% | HCC-2998 colon; 10 µM 106% | KM12 colon; 2.5 µM 30.6% | KM12 colon; 10 µM 31.9%

CC/C(=C(\c1ccccc1)c1ccc(OCCN(C)C)cc1)c1ccccc1
active: T-47D breast; 12.5 µM -18.5% | BT-549 breast; 12.5 µM -96% | MDA-MB-435 melanoma; 12.5 µM -87.2% | SW-620 colon; 10 µM 4.89% | SW-620 colon; 12.5 µM -50.4% | MCF7 breast; 10 µM -10.3% | MCF7 breast; 12.5 µM -61.6% | HCT-116 colon; 12.5 µM -98.1% | HCC-2998 colon; 12.5 µM -96.2% | KM12 colon; 12.5 µM -74.4%
inactive: BT-549 breast; 10 µM 69.8% | MDA-MB-435 melanoma; 10 µM 37.8% | HCT-116 colon; 10 µM 26.2% | HCC-2998 colon; 10 µM 16.3% | KM12 colon; 10 µM 25%

COc1ccc2sc3cccc(NCCN(C)C)c3c(=O)c2c1
38.3% (inactive) and -7.99% (active): KM12 colon; 10 µM
28.1% (inactive) and -83% (active): HCC-2998 colon; 10 µM
18.5% (inactive) and -76.2% (active): HCT-116 colon; 10 µM
30.5% (inactive) and -72.8% (active): MCF7 breast; 10 µM
31.3% (inactive) and -86.9% (active): MDA-MB-435 melanoma; 10 µM
70.7% (inactive) and -34.7% (active): T-47D breast; 10 µM
inactive: BT-549 breast; 10 µM 80.1% and 29.6%
24.5% (inactive) and -79% (active): SW-620 colon; 10 µM
